For assay [1], the target named is T1, Protein kinase C zeta type (Homo sapiens) (UniProt Q05513).
T1 sequence (whole entry): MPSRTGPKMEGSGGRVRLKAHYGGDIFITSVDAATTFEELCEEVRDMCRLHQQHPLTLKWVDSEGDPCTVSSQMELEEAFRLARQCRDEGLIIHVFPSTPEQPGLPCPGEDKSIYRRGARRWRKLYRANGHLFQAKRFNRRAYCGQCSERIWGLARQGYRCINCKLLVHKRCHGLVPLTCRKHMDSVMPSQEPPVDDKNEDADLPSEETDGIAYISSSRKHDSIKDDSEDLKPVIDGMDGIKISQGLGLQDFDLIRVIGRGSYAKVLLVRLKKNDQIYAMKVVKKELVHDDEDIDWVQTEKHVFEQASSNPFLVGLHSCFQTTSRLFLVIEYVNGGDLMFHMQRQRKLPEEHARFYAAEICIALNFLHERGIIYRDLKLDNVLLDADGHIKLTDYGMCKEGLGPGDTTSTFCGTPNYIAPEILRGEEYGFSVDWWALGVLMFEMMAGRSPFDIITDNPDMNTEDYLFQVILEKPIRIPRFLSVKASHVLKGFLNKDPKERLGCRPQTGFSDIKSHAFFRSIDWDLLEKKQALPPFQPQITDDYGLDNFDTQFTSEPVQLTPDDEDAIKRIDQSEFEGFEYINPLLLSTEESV
Particulars: at 1 µM; call rule not given here.

The target of assay [2] is T2, Mitogen-activated protein kinase kinase kinase 5 (Homo sapiens) (UniProt Q99683).
T2 sequence (whole entry): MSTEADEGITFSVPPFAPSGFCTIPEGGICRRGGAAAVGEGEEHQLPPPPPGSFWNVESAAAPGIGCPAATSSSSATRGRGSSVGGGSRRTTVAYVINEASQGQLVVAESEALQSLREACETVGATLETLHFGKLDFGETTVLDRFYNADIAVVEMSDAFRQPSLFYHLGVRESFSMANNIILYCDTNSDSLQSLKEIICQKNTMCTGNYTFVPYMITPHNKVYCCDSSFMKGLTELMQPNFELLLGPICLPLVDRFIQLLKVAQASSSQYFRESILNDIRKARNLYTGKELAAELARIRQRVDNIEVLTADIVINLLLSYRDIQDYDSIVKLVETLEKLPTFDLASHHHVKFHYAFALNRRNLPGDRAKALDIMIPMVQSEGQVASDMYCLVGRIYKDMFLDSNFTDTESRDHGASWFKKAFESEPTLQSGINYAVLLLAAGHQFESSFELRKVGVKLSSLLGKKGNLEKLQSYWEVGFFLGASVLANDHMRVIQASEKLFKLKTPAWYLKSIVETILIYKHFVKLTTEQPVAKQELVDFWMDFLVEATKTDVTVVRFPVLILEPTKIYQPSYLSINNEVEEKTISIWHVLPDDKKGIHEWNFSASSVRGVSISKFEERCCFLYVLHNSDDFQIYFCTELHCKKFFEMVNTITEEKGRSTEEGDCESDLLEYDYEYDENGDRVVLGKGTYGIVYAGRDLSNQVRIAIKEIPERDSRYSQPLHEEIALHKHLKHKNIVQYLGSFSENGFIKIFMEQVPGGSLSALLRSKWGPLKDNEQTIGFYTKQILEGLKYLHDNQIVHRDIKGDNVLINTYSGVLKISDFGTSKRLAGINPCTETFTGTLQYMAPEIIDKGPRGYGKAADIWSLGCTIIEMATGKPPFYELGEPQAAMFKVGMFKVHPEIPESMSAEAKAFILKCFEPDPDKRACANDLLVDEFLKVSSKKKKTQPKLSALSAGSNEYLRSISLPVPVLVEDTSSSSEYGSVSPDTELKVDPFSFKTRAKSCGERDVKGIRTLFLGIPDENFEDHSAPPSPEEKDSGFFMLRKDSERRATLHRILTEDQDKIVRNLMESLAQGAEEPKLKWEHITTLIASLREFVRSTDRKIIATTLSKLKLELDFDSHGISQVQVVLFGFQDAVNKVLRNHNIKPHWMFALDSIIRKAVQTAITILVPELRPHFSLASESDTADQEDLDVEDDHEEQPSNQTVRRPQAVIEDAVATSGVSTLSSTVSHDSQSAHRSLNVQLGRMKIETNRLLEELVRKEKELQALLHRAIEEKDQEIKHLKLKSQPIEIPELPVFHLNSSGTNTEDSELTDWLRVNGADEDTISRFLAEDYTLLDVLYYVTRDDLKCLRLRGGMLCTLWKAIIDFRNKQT
Conditions: at 10 µM.

Assay [3] has as its target Tyrosine-protein kinase ABL1 (Homo sapiens) (UniProt P00519). Conditions: at 1 µM.
Assay [4] has the same target. Conditions: at 10 µM.
Assay [5] addresses Tyrosine-protein kinase ABL2 (Homo sapiens) (UniProt P42684). Particulars: at 1 µM.
Assay [6] has the same target. Particulars: at 10 µM.
In assay [7] the target is T3, Aurora kinase A (Homo sapiens) (UniProt O14965).
T3 sequence (whole entry): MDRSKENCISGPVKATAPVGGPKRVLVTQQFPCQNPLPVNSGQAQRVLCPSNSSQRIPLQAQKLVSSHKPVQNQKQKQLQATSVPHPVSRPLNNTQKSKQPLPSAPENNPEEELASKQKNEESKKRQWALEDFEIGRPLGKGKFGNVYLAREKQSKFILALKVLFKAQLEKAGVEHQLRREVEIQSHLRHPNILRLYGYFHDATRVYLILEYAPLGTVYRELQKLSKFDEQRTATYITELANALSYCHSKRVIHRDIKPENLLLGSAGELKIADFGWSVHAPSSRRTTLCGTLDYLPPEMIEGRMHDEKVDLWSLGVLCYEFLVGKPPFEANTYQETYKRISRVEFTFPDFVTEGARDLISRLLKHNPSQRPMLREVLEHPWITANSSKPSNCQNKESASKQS
Particulars: at 1 µM.

Assay [8] has as its target T3, Aurora kinase A (Homo sapiens). Conditions: at 10 µM.
Assay [9] concerns the target Aurora kinase B (Homo sapiens) (UniProt Q96GD4). Particulars: at 1 µM.
Assay [10] has the same target. Conditions: at 10 µM.
For assay [11], the target named is T4, Aurora kinase C (Homo sapiens) (UniProt Q9UQB9).
T4 sequence (whole entry): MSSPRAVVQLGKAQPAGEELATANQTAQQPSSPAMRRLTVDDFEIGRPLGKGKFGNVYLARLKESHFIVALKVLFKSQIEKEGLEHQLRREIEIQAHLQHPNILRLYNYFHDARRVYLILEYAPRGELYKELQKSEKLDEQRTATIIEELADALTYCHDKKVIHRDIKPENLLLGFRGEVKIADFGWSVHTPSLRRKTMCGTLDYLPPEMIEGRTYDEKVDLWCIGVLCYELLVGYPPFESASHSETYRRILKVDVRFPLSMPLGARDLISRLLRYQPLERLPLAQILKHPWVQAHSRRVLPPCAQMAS
Conditions: at 1 µM.

In assay [12] the target is T4, Aurora kinase C (Homo sapiens). Conditions: at 10 µM.
For assay [13], the target named is Tyrosine-protein kinase receptor UFO (Homo sapiens) (UniProt P30530). Particulars: at 1 µM.
Sequence of Tyrosine-protein kinase receptor UFO (Homo sapiens) (P30530 whole entry): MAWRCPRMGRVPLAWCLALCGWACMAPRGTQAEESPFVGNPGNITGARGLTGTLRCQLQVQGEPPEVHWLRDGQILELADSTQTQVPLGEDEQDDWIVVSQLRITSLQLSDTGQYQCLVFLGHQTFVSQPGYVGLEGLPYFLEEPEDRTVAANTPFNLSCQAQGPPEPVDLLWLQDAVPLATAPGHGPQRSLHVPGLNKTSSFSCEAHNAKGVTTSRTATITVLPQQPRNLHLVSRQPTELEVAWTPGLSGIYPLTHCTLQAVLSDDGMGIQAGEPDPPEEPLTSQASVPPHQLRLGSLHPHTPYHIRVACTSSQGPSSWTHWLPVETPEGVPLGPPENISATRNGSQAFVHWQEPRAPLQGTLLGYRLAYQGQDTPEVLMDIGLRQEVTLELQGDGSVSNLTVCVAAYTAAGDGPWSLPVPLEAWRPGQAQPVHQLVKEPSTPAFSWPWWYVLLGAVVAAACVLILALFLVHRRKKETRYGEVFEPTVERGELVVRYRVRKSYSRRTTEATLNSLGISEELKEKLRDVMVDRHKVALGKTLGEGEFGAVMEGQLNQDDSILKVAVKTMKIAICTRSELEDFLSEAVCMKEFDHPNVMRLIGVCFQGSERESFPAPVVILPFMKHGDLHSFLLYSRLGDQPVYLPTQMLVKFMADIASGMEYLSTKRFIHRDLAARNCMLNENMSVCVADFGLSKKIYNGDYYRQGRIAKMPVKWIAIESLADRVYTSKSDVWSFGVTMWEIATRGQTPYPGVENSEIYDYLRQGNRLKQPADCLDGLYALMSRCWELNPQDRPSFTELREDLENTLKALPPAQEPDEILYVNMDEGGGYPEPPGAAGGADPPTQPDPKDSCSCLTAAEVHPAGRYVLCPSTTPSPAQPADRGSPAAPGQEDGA
The target is the same in assay [14]. Particulars: at 10 µM.
Assay [15] deals with Protein-tyrosine kinase 6 (Homo sapiens) (UniProt Q13882). Conditions: at 1 µM.
Sequence of Protein-tyrosine kinase 6 (Homo sapiens) (Q13882 whole entry, looked up): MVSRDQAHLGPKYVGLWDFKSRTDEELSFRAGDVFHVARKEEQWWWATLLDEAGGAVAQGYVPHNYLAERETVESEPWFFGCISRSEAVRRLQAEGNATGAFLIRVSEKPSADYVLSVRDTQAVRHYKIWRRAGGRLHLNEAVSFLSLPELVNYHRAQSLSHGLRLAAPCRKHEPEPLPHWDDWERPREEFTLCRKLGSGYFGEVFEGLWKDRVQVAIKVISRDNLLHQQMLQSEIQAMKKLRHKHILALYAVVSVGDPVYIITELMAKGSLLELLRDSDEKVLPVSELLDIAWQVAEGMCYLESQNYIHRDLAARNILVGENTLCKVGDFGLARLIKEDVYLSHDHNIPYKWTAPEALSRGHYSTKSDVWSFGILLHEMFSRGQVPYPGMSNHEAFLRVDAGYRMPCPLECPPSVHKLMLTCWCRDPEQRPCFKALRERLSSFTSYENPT
Assay [16] has the same target. Particulars: at 10 µM.
The target in assay [17] is Tyrosine-protein kinase BTK (Homo sapiens) (UniProt Q06187). Particulars: at 1 µM.
Assay [18] has the same target. Particulars: at 10 µM.
Assay [19] concerns the target Tyrosine-protein kinase Blk (Homo sapiens) (UniProt P51451). Particulars: at 1 µM.
The target is the same in assay [20]. Conditions: at 10 µM.

Sequence of Aurora kinase B (Homo sapiens) (Q96GD4 whole entry): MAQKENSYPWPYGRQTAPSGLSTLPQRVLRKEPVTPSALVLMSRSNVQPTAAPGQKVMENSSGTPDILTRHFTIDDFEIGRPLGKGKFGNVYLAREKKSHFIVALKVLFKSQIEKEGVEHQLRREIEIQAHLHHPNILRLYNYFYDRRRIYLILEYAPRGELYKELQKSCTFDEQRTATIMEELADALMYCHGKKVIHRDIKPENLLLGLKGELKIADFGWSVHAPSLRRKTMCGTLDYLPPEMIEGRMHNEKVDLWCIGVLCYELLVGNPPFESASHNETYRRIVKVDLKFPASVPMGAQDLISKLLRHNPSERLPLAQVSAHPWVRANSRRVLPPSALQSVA
Sequence of Tyrosine-protein kinase Blk (Homo sapiens) (P51451 2-505 limits assumed): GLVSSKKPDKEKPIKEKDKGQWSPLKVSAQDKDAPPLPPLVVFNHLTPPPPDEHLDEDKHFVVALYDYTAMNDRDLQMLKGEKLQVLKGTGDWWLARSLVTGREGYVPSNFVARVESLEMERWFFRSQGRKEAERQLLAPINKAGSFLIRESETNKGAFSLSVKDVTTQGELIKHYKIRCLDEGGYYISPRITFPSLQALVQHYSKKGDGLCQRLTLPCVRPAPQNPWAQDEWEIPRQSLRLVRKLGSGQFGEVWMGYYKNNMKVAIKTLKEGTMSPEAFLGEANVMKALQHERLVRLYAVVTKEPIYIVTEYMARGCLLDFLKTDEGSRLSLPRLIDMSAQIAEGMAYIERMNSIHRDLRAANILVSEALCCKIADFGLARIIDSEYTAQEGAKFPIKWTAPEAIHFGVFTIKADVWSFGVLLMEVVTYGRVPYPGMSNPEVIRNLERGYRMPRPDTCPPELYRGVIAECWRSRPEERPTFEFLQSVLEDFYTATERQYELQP
Sequence of Tyrosine-protein kinase ABL1 (Homo sapiens) (P00519 whole entry): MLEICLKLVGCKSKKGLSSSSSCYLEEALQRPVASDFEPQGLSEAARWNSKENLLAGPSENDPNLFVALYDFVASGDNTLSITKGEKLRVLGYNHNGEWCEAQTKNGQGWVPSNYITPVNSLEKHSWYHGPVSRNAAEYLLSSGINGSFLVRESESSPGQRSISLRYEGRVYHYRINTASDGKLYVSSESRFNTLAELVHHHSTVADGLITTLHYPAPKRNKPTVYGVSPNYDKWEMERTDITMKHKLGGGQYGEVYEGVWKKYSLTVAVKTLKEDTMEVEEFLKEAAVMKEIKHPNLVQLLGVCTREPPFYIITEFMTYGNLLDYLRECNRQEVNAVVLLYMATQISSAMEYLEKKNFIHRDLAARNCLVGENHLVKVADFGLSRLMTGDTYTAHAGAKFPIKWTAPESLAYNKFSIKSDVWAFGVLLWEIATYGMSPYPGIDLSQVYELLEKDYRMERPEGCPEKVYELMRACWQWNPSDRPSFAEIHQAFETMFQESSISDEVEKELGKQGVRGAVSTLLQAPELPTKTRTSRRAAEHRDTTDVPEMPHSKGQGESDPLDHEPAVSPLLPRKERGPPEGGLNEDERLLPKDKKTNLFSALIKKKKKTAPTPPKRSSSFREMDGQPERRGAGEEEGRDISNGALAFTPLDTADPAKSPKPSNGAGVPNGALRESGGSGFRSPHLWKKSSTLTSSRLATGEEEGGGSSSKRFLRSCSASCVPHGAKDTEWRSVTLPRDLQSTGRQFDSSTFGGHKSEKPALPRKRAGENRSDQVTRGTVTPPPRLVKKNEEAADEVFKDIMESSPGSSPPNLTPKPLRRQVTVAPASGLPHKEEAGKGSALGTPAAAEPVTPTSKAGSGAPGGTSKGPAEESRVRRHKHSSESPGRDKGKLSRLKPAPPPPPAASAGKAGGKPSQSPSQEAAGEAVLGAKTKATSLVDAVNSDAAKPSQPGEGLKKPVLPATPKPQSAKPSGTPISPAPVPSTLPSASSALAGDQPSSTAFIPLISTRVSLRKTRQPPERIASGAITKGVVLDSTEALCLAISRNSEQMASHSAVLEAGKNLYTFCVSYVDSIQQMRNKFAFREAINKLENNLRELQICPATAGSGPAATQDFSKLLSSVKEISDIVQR
Sequence of Tyrosine-protein kinase ABL2 (Homo sapiens) (P42684 whole entry): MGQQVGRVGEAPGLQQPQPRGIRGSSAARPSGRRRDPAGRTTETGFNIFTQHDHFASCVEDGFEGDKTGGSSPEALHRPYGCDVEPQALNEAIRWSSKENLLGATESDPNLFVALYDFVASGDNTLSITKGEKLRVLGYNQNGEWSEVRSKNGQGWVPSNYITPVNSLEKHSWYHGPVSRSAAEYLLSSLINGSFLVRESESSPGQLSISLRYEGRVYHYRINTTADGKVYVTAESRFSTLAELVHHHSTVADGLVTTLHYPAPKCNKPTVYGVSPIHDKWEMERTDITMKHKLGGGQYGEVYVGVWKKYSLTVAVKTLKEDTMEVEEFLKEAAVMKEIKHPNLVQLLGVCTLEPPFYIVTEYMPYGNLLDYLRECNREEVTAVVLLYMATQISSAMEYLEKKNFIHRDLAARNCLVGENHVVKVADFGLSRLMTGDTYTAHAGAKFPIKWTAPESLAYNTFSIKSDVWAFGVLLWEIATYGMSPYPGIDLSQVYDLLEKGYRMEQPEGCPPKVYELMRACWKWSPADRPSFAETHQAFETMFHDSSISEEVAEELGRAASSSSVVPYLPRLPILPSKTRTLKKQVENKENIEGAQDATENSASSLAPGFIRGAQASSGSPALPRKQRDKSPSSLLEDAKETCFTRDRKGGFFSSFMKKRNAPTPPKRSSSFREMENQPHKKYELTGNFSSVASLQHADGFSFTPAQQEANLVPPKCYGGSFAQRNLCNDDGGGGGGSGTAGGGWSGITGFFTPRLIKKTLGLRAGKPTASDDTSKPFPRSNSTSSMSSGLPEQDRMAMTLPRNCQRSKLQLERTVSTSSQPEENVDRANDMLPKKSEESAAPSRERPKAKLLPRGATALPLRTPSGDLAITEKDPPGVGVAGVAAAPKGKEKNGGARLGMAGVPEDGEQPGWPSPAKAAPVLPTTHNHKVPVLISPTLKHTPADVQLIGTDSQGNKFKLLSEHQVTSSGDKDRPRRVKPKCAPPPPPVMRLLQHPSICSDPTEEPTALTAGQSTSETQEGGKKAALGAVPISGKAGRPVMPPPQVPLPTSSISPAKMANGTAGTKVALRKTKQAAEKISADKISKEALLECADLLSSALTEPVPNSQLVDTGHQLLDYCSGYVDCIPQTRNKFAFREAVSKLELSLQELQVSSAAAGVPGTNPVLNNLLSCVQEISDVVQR

As for `C[C@@H](N)[C@H]1CC[C@H](C(=O)Nc2ccncc2)CC1`, the residual activity in assay [1] is 103% (inactive); in [2], 96%; in assay [3], 113%; in [4], 101%; in [5], 107%; in [6], 100%. Moreover, the residual activity in [7] was 95%; in assay [8], 89%; in assay [9], 73%; in assay [10], 82%; in [11], 96%; in assay [12] it was 72%. Moreover, the residual activity is 102% in assay [13]; 103% in [14]; 97% in [15]; 89% in assay [16]; 101% in assay [17]; 104% in assay [18]. The residual activity was 92% in assay [19] and 100% in assay [20].

Take `O=[N+]([O-])c1ccc(-c2nc(-c3ccc(F)cc3)c(-c3ccncc3)[nH]2)cc1`: the residual activity is 113% (inactive) in assay [1]; 100% in assay [2]; 95% in assay [3]; 95% in [4]; 82% in [5]; 46% in [6]. Moreover, the residual activity in assay [7] worked out at 103%; in [8] it was 109%; in assay [9] it was 114%; in assay [10], 90%; in assay [11], 107%; in assay [12], 92%. Further, the residual activity in assay [13] was 120%; in assay [14], 106%; in [15] it was 36%; in [16] it was 31%; in [17], 91%; in assay [18] it was 56%. For the same molecule, the residual activity in assay [19] worked out at 110%; in assay [20], 98%.

As for `Nc1ccc2ncnc(NCCc3ccc(Oc4ccccc4)cc3)c2c1`, the residual activity in assay [1] is 108% (inactive); in assay [2], 80%; in [3], 100%; in assay [4] it was 101%; in assay [5], 104%; in [6], 78%. Besides, the residual activity is 102% in assay [7]; 110% in assay [8]; 41% in assay [9]; 11% in assay [10]; 89% in assay [11]; 87% in assay [12]. Also, the residual activity is 72% in assay [13]; 33% in assay [14]; 95% in assay [15]; 79% in assay [16]; 95% in assay [17]; 94% in [18]. The residual activity in [19] came to 68%; in [20] it was 18%.

For the molecule `Ic1cccc(CSc2nnc(-c3ccncc3)o2)c1`, the residual activity is 101% (inactive) in assay [1]; 86% in [2]; 87% in [3]; 70% in [4]; 112% in assay [5]; 71% in assay [6]. Further, the residual activity in [7] was 83%; in [8] it was 80%; in [9] it was 77%; in [10], 42%; in [11], 79%; in assay [12] it was 74%. The residual activity in assay [13] came to 74%; in assay [14], 60%; in assay [15] it was 105%; in assay [16], 96%; in assay [17] it was 79%; in assay [18], 95%. For the same molecule, the values for the residual activity in assay [19] and in assay [20] were 87% and 61%, respectively.

`Cc1ccc(S(=O)(=O)/C=C/C#N)cc1`: the residual activity in assay [1] was 102% (inactive); in assay [2], 115%; in assay [3], 104%; in [4], 97%; in [5], 91%; in assay [6] it was 97%. The residual activity in [7] came out at 118%; in assay [8], 103%; in assay [9] it was 105%; in assay [10] it was 88%; in assay [11] it was 93%; in assay [12] it was 90%. The residual activity in assay [13] stood at 107%; in [14] it was 94%; in assay [15], 107%; in [16], 106%; in [17], 98%; in [18], 96%. In addition, the figures for the residual activity in assay [19] and in assay [20] were 108% and 117%, respectively.

On to `CCC(=O)Nc1ccc2ncnc(Nc3cccc(Br)c3)c2c1`, for which the residual activity in [1] was 116% (inactive); in assay [2] it was 108%; in [3] it was 90%; in [4], 89%; in [5] it was 96%; in assay [6] it was 72%. Also, the residual activity is 73% in [7]; 127% in assay [8]; 101% in assay [9]; 67% in assay [10]; 94% in [11]; 80% in assay [12]. Further, the residual activity in assay [13] was 83%; in [14], 80%; in [15], 80%; in assay [16], 60%; in assay [17], 95%; in assay [18], 78%. Further, the residual activity in [19] came to 112%; in [20], 80%.

Source of the values: ChEMBL document CHEMBL2218924, “A broad activity screen in support of a chemogenomic map for kinase signalling research and drug discovery” (Biochem J, 2013).
